Only some compounds are listed: those with a hit (about 2.2% of all), similar ones and a draw of the others.
APP 5UTR inh: inhibitors of APP translation via 5'UTR reporter, primary screen, APP 5'UTR luciferase, SH-SY5Y cells; AID 1285, 2008; hit rate 0.82% among 190,000; SH-SY5Y APP 5'UTR-luciferase reporter, luminescence; inhibition, % at 2 µM;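 active = inhibition above a set limit, derived from the sample mean plus 3 SD, cut at about 45% in these data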
BaF3 parental: parental Ba/F3 cell viability inhibition, counter-screen for JAK2V617F inhibitor project, murine pro-B, CellTiter-Glo luminescence; CellTiter-Glo ATP luminescence; AID 1486, 2009; inhibition, % at 5.6 µM; hit rate 1.1% among 220,000;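 active = inhibition above a per-campaign cutoff, the mean inhibition of all tested compounds plus 3 SD, cut at about 27% in these data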
Ba/F3 V617F tox: reduced viability of JAK2V617F-dependent Ba/F3 cells, primary screen, JAK2V617F inhibitor project, cell-based, Ba/F3 EpoR-JAK2V617F, luminescence; inhibition, % at 5.6 µM; ATP luminescence; hit rate 1.1% among 220,000;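 active = inhibition above the campaign mean plus 3 SD over all tested compounds, cut at about 24% in these data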;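 also: cytokine-independent growth of Ba/F3 cells driven by EpoR plus mutant JAK2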
IEC-6 cytotox: cytotoxicity in IEC-6 intestinal epithelial cells, primary screen, cytotoxicity control for KLF5 inhibitor project, cell-based, luminescence; inhibition, % at 5 µM; AID 1825, 2009; IEC-6 cytotoxicity, luminescence viability; hit rate 0.78% among 290,000; in the data active = inhibition above about 22%
aSyn 5UTR inh: MLPCN primary screen, SNCA 5' untranslated region; inhibition, % (tested at 7.5 µM); alpha-synuclein 5'UTR reporter, inhibitor activity; hit rate 0.82% among 300,000; AID 1813, 2009; in the data active = inhibition above about 60%;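 also: H4 neuroglioblastoma cells stably carrying SNCA 5'UTR luciferase fusion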
KLF5 inhibitor: KLF5 expression inhibitors, primary screen, DLD-1 cells, luminescence; DLD-1 KLF5 promoter-luciferase reporter; inhibition, % at 5 µM; hit rate 0.23% among 290,000;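 active = inhibition above a per-plate limit of that plate's mean compound inhibition plus 3 SD, cut at about 60% in these data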;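 also: higher means less KLF5 promoter-driven luciferase light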
Large screens that a line does not name were inactive.

Cc1ccc2c(CSc3nnc4ccccn34)cc(=O)oc2c1C	none
COc1ccc(-c2nsc3c(N4CCCC4)ncnc23)cc1	aSyn 5UTR inh 70.2
O=C(Nc1ccc(N2CCOCC2)cc1)c1cn2ccccc2n1	aSyn 5UTR inh 65
CCCCC(=NCCc1c(C)[nH]c2ccccc12)C1=C(O)CC(c2ccccc2)CC1=O (configuration not stated)	none
CCCCCN(C(=O)NC(=O)NC(C)CC)S(C)(=O)=O (configuration not stated)	BaF3 parental 89
COc1ccc(C(=O)/C=C/C(=O)N(CC(=O)NC2CCCCC2)Cc2ccccc2)c(O)c1	APP 5UTR inh 73, aSyn 5UTR inh 67
CCN(CC1COc2ccccc2O1)C(=S)Nc1ccc(F)cc1 (configuration not stated)	BaF3 parental 31, Ba/F3 V617F tox 34
Cc1ccc(NC(=O)C2(NC(=O)c3cccc(N4C(=O)CSC4c4ccccc4)c3)CCCCC2)cc1 (configuration not stated)	none
CC(C)Cc1c(O)nc(SCCN2CCOCC2)[nH]c1=O	none
O=C(C1=C[C@@H](c2csc3ccccc23)C[C@@H](OCc2ccc(CO)cc2)O1)N1CCN(Cc2ccc3c(c2)OCO3)CC1	aSyn 5UTR inh 69
COCc1cc(C)nc(OCC(=O)N/N=C/c2cc(C)n(-c3c(C)cccc3C)c2C)c1C#N	APP 5UTR inh 57
COc1ccc(C(=O)Nn2c(SCC(=O)NCc3ccco3)nc3ccccc3c2=O)cc1	aSyn 5UTR inh 81
COc1ccc(OCC(=O)OCC(=O)NCc2ccc(F)cc2)cc1	APP 5UTR inh 64
COc1ccc(C(=O)/C=C/C(=O)N(CC(=O)NC2CCCCC2)CC2CCCO2)c(O)c1 (configuration not stated)	APP 5UTR inh 71, aSyn 5UTR inh 73
CN1/C(=C/C(=O)C2CC2)C(C)(C)c2ccccc21	BaF3 parental 41 (no result: aSyn 5UTR inh)
O=S(=O)(Nc1cc(Sc2cccc3cccnc23)c(O)c2ccccc12)c1ccccc1	APP 5UTR inh 75, IEC-6 cytotox 98
CN1CCN(CCC(=O)N/N=C/c2cc([N+](=O)[O-])ccc2OC(F)F)CC1	none
Cn1ccnc1SCC(=O)Nc1cccc([N+](=O)[O-])c1	none
COc1ccc(Cc2nnc(NN)[nH]c2=O)cc1OC	none (no result: APP 5UTR inh, BaF3 parental, Ba/F3 V617F tox)
CC(C)Oc1ccc(C(=O)Nc2nnc(SCC(=O)N3CCOCC3)s2)cc1	aSyn 5UTR inh 97.7
CCCn1c(SCC(=O)NC2CCCC(C)C2C)n[nH]c1=O (configuration not stated)	none
CC1CN(c2ccc(Oc3ccccc3)cc2)c2nc3c(c(=O)n(CC(N)=O)c(=O)n3C)n2C1 (configuration not stated)	none (no result: APP 5UTR inh, BaF3 parental, Ba/F3 V617F tox, IEC-6 cytotox, KLF5 inhibitor)
COc1ccc2nc(NC(=O)c3cccc(OCc4c(C)noc4C)c3)sc2c1	APP 5UTR inh 86.1
C=CCn1c(=O)c(C(=O)NCCN(CC)CC)c(O)c2ccccc21	BaF3 parental 46 (no result: aSyn 5UTR inh)
CC(C)(C)c1ccc(C(=O)Nc2ccc(C(=O)N3CCCC3)cc2)cc1	none (no result: APP 5UTR inh, BaF3 parental, Ba/F3 V617F tox)
CC(C)(C)c1ccc(C(=O)NCCCNC(=O)c2ccccn2)cc1	none (no result: APP 5UTR inh, BaF3 parental, Ba/F3 V617F tox)
Cc1cc2oc(C(=O)NCc3ccccc3)cc(=O)c2cc1C	IEC-6 cytotox 22 (no result: APP 5UTR inh, BaF3 parental, Ba/F3 V617F tox)
O=C(c1cc(COc2c(F)cccc2F)on1)N1CCN(C2CCCCC2)CC1	none (no result: APP 5UTR inh, BaF3 parental, Ba/F3 V617F tox)
O=[N+]([O-])c1ccc(Nc2ccccn2)c([N+](=O)[O-])c1	BaF3 parental 49, Ba/F3 V617F tox 29
O=C(CSc1ccccc1)Nc1ccc(N2CCN(c3ccccc3)CC2)c(F)c1	none
CC(C)CNC(=O)c1c(F)c(F)c(F)c(F)c1F	BaF3 parental 74
Cc1ccc(C(=O)Nc2ncc3c(Cl)cccc3n2)cc1	aSyn 5UTR inh 64.5
O=C(O)/C=C/C(=O)Nc1ccc2c(c1)NC(=O)CO2	none
CCC(=O)Nc1c(C#N)c2nc3ccccc3nc2n1C1CCCCC1	none
COc1cc(NS(=O)(=O)c2ccc(C)cc2C)cc(OC)c1OC	BaF3 parental 32.2
Cc1c(Cc2ccccc2)sc(/N=C/c2ccc3ccccc3c2)c1C(N)=O	APP 5UTR inh 53.4 (no result: aSyn 5UTR inh)
CCC(=O)NC(c1cccs1)c1cc([N+](=O)[O-])c2cccnc2c1O (configuration not stated)	none (no result: APP 5UTR inh)
O=C(c1cccs1)c1no[n+]([O-])c1C(=O)c1cccs1	aSyn 5UTR inh 63.1
Cc1[nH]c(N=Nc2ccccc2)nc1N=Nc1ccccc1	aSyn 5UTR inh 63 (no result: APP 5UTR inh)
Cc1ccc(C)c(N2CCN(C(=O)CN(C)S(=O)(=O)c3cnc[nH]3)CC2)c1	none
COc1ccc(-c2nc(NC(=O)C3CC(=O)N(c4ccc5c(c4)OCCO5)C3)sc2C)cc1 (configuration not stated)	BaF3 parental 53, Ba/F3 V617F tox 45
CCn1c2c(c(=N)c3c1CCC3)CCC2	BaF3 parental 28
c1coc(CNc2nc(-c3cccs3)cs2)c1	aSyn 5UTR inh 107.4
O=C(c1cccc(OCc2ccccc2)c1)N1CCOCC1	none
CN1/C(=C\C=C2/SC(=S)NC2=O)C(C)(C)c2ccccc21	BaF3 parental 81, Ba/F3 V617F tox 65
Cc1ccc(S(=O)(=O)NC(CC(=O)n2nc(C)cc2C)c2ccccc2)cc1 (configuration not stated)	none
CCCCN(CCCC)CC(O)COc1ccccc1C(=O)Nc1ccccc1 (configuration not stated)	none
Cn1cc(S(=O)(=O)N2CCC3(CC2)OCCO3)c(=O)n(C)c1=O	none
CC(=O)Nc1ccc(Sc2ncccc2C(=O)Nc2ccc(F)cc2)cn1	none
COc1ccc(C2c3cc(OC)c(OC)cc3CCN2C(=O)c2ccccc2)cc1OC (configuration not stated)	none (no result: APP 5UTR inh, BaF3 parental, Ba/F3 V617F tox)
CC(C)(C)c1ccc(/C=N/Nc2nncn2N)cc1	none (no result: APP 5UTR inh, BaF3 parental, Ba/F3 V617F tox)
CCOC(=O)c1ccc2c(c1)n(CC)c(/C=C/Nc1ccccc1)[n+]2CC	BaF3 parental 50.1, Ba/F3 V617F tox 35.6
COc1ccc(S(=O)(=O)N2CCCCC2)cc1NC(=O)c1ccc([N+](=O)[O-])o1	APP 5UTR inh 56
CCOC(=O)N1CCN(S(=O)(=O)c2ccc(C(=O)NNc3nc4cc(C)cc(C)c4s3)cc2)CC1	aSyn 5UTR inh 66.0
C=CCNC(=S)N/N=C(\C)c1ccccn1	APP 5UTR inh 93.0, BaF3 parental 91.2, Ba/F3 V617F tox 98.4, IEC-6 cytotox 91.4, aSyn 5UTR inh 86.4
Cc1ccc(NC(=O)c2cccc(S(=O)(=O)NCc3ccccc3)c2)nc1	none (no result: APP 5UTR inh, BaF3 parental, Ba/F3 V617F tox, IEC-6 cytotox, KLF5 inhibitor)
CCn1c(C)[n+](Cc2ccccc2)c2ccc(C(=O)OC)cc21	BaF3 parental 36.5
O=C(Nc1nc(-c2ccccc2)cs1)NC1CCCCC1	none (no result: aSyn 5UTR inh)
Cc1nnc(SCC(=O)NCc2ccco2)n1-c1ccccc1	none
Cc1cs/c(=N/C(=S)Nc2ccccc2)n1C	none
Cc1cc(O)ccc1N1C(=O)c2cccc3cc([N+](=O)[O-])cc(c23)C1=O	none
Cc1oc(S(=O)(=O)N(C)C)cc1C(=O)Nc1ccc(F)cc1	none (no result: APP 5UTR inh)
Cc1ccnc(NS(=O)(=O)c2ccc(NC(=O)COc3ccccc3)cc2)n1	aSyn 5UTR inh 68.4
CCCCOc1ccc(CN=C(N)N)cc1Cl	BaF3 parental 35 (no result: APP 5UTR inh)
CCOc1ccc(CN(C)CC(O)COC(c2ccc(OC)cc2)c2ccc(OC)cc2)cc1 (configuration not stated)	none (no result: APP 5UTR inh, BaF3 parental, Ba/F3 V617F tox)

Bioassay records deposited in PubChem BioAssay by several laboratories.
